Data taken from PubChem BioAssay (EPA / NIEHS).
Results filed as inconclusive are left out. Calls of active or inactive are those of the source. The calls were made as follows, unless noted: active = hit-call score of the fitted dose curve at least 0.9, where 1 is the maximum; inconclusive = response in the unintended direction; inactive = score below 0.9.

Target: Peroxisome proliferator-activated receptor gamma (Homo sapiens) (UniProt P37231)
Sequence (P37231 whole entry, looked up): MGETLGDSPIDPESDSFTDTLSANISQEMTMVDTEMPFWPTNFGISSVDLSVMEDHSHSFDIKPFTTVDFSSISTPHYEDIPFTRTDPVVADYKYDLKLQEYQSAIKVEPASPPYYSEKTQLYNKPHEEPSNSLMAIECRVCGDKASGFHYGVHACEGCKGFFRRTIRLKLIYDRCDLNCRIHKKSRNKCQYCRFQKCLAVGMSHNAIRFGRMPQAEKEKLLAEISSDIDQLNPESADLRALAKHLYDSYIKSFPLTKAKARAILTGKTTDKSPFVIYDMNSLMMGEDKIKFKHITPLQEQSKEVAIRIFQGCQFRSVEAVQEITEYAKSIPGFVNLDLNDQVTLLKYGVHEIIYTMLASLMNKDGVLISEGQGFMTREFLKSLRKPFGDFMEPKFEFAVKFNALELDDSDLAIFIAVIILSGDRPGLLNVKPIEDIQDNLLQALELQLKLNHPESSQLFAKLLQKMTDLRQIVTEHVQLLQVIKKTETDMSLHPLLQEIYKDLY
Test: OT_PPARg_PPARgSRC1_0480: Odyssey Thera (OT) 8-hour Protein-Complementation Assay for Peroxisome Proliferator-activated Receptor Gamma / SRC-1 Co-activator (AID 2283387);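 also: nuclear to cytoplasmic split Venus YFP fluorescence ratio reporting PPARg SRC-1 interaction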
Conditions: not given
Method in brief: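 HEK293T transiently transfected with PPARg and SRC-1 fused to Venus YFP fragments, compounds 8 h at 37C. Fixed, Draq5-stained cells imaged; nuclear/cytoplasmic 488 nm fluorescence ratio over at least 350 cells per image; gain fitted versus DMSO.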
In the case of `O=C(Oc1ccccc1)c1cccc(C(=O)Oc2ccccc2)c1`, the outcome is reported as “inactive”. For `CC1=C(C)S(=O)(=O)CCS1(=O)=O`, the outcome was “inactive”. In the case of `CC(COCC(C)OC(=O)c1ccccc1)OC(=O)c1ccccc1` (stereo unspecified), the outcome is reported as “inactive”. In the case of `CCCCc1nc2cccnc2n1Cc1ccc(-c2ccccc2-c2nnn[nH]2)cc1`, the AC50 is reported as 18.5 µM (active). For `CC(=O)O[C@]1(C(C)=O)CC[C@H]2[C@@H]3C=C(Cl)C4=CC(=O)[C@@H]5C[C@@H]5[C@]4(C)[C@H]3CC[C@@]21C`, the outcome was “inactive”. With `Oc1ccccc1O` the outcome was “inactive”. With `O=C1OC(c2ccc(O)cc2)(c2ccc(O)cc2)c2ccccc21` the outcome was “inactive”. With `C=CCc1ccc(OC)c(OC)c1` the outcome was “inactive”.

Target: Peroxisome proliferator-activated receptor gamma (Homo sapiens) (UniProt P37231)
Test: OT_PPARg_PPARgSRC1_1440: Odyssey Thera (OT) 24-hour Protein-Complementation Assay for Peroxisome Proliferator-activated Receptor Gamma/ SRC-1 Co-activator (AID 2283388)
Conditions: not given
Method in brief: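 Readout is the 488 nm N/C fluorescence ratio from fixed, Draq5-stained HEK293T cells after 24 h compound exposure. Cells carried transiently transfected PPARg and SRC-1 fused to Venus fragments, transfected 48 h before treatment.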
With `CCN(CC)CCOc1ccc(C(=C(Cl)c2ccccc2)c2ccccc2)cc1` the outcome was “inactive”. In the case of `CCC(C)N(C)C(=O)c1cc2ccccc2c(-c2ccccc2Cl)n1` (stereo unspecified), the outcome is reported as “inactive”. In the case of `O=C(O)c1[nH]n(-c2ccc(S(=O)(=O)O)cc2)c(=O)c1N=Nc1ccc(S(=O)(=O)O)cc1`, the outcome is reported as “inactive”. In the case of `CO[C@@H]1COCC[C@@H]1N[C@@H]1CC[C@@](C(=O)N2CCc3ncc(C(F)(F)F)cc3C2)(C(C)C)C1`, the outcome is reported as “inactive”. For `CC(=O)OC1CC(C)OC(C)O1` (stereo unspecified), the outcome was “inactive”. For `CCCCCCC(CCCCCCCCCCC(=O)OCC(COC(C)=O)OC(C)=O)OC(C)=O` (stereo unspecified), the outcome was “inactive”. For `CN(C)CCCN1c2ccccc2Sc2ccc(Cl)cc21`, the outcome was “inactive”. With `O=C(O)CN(CC(=O)O)CC(=O)O` the outcome was “inactive”. For `Cc1ccc(-c2cc(C(F)(F)F)nn2-c2ccc(S(N)(=O)=O)cc2)cc1`, the outcome was “inactive”. For `N[C@@H](Cc1c[nH]c2ccccc12)C(=O)O`, the outcome was “inactive”. In the case of `CCCCOC(=O)CCCCC(=O)OCCCC`, the outcome is reported as “inactive”. For `C#CC(O)C(CC)CCCC` (stereo unspecified), the outcome was “inactive”. For `CCCCCCCCCC[N+](C)(C)[O-]`, the outcome was “inactive”. For `O=C1c2c(O)cccc2Cc2cccc(O)c21`, the outcome was “inactive”. In the case of `CCCCCCCC(=O)OC`, the outcome is reported as “inactive”. For `NC(=Nc1ccccc1)Nc1ccccc1`, the outcome was “inactive”. For `O=C(N[C@@H](c1ccccc1)[C@@H]1CCCCN1)c1cccc(C(F)(F)F)c1Cl`, the outcome was “inactive”. For `COc1ccc(C(=O)Nc2nc3ccccc3c(NCc3ccccc3)c2C#N)cc1`, the outcome was “inactive”. For `O=C(O)CC(O)(CC(=O)O)C(=O)O`, the outcome was “inactive”. With `S=c1[nH]c2ccccc2s1` the outcome was “inactive”. In the case of `O=C1NC(=O)C(c2ccccc2)(c2ccccc2)N1`, the outcome is reported as “inactive”. With `O=C(Oc1ccccc1)c1cccc(C(=O)Oc2ccccc2)c1` the outcome was “inactive”. For `CC1=C(C)S(=O)(=O)CCS1(=O)=O`, the outcome was “inactive”. In the case of `CC(COCC(C)OC(=O)c1ccccc1)OC(=O)c1ccccc1` (stereo unspecified), the outcome is reported as “inactive”. For `CCCCc1nc2cccnc2n1Cc1ccc(-c2ccccc2-c2nnn[nH]2)cc1`, the AC50 was 21.2 µM (active). In the case of `CC(=O)O[C@]1(C(C)=O)CC[C@H]2[C@@H]3C=C(Cl)C4=CC(=O)[C@@H]5C[C@@H]5[C@]4(C)[C@H]3CC[C@@]21C`, the outcome is reported as “inactive”. For `Oc1ccccc1O`, the outcome was “inactive”. With `O=C1OC(c2ccc(O)cc2)(c2ccc(O)cc2)c2ccccc21` the outcome was “inactive”. In the case of `C=CCc1ccc(OC)c(OC)c1`, the outcome is reported as “inactive”.

Read-out: not listed separately
Test: CEETOX_H295R_11DCORT: CeeTox H295R High-throughput Steroidogenesis Assay for 11-Deoxycortisol (11DCORT) (AID 2283432; active = hit-call score of the fitted dose curve at least 0.9, where 1 is the maximum; inactive = score below 0.9;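 as to AC50: 11-deoxycortisol secreted into the medium measured by LC-MS/MS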)
Conditions: actives raise or lower the signal
Method in brief: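 H295R cells prestimulated 48 h with 10 uM forskolin, then exposed 48 h to chemical in 0.1% DMSO. 11-Deoxycortisol in medium quantified by HPLC-MS/MS after MTBE extraction; bidirectional fit versus DMSO. MTT viability read in same wells.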
With `CCN(CC)CCOc1ccc(C(=C(Cl)c2ccccc2)c2ccccc2)cc1` the AC50 was 0.104 µM (active). With `O=C(O)CN(CC(=O)O)CC(=O)O` the outcome was “inactive”. With `CCCCCCCCCC[N+](C)(C)[O-]` the AC50 was 28.5 µM (active). For `O=C1c2c(O)cccc2Cc2cccc(O)c21`, the AC50 was 50 µM (active). For `COc1ccc(C(=O)Nc2nc3ccccc3c(NCc3ccccc3)c2C#N)cc1`, the outcome was “inactive”. With `S=c1[nH]c2ccccc2s1` the outcome was “inactive”. For `O=C1NC(=O)C(c2ccccc2)(c2ccccc2)N1`, the outcome was “inactive”. In the case of `O=C(Oc1ccccc1)c1cccc(C(=O)Oc2ccccc2)c1`, the AC50 is reported as 36.4 µM (active). With `CC1=C(C)S(=O)(=O)CCS1(=O)=O` the outcome was “inactive”. In the case of `CCCCc1nc2cccnc2n1Cc1ccc(-c2ccccc2-c2nnn[nH]2)cc1`, the outcome is reported as “inactive”. With `Oc1ccccc1O` the outcome was “inactive”.

Read-out: not listed separately
Test: CEETOX_H295R_OHPREG: CeeTox H295R High-throughput Steroidogenesis Assay for OH-Pregnenolone (OHPREG) (AID 2283434; active = hit-call score of the fitted dose curve at least 0.9, where 1 is the maximum; inactive = score below 0.9)
Conditions: actives raise or lower the signal
Method in brief: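 Human adrenal H295R cells were prestimulated 48 h with 10 uM forskolin, then exposed 48 h to chemical in 0.1% DMSO. Medium 17alpha-hydroxypregnenolone was quantified by HPLC-MS/MS after MTBE extraction; bidirectional fitting versus DMSO baseline.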
For `CCN(CC)CCOc1ccc(C(=C(Cl)c2ccccc2)c2ccccc2)cc1`, the AC50 was 0.0411 µM (active). For `CCC(C)N(C)C(=O)c1cc2ccccc2c(-c2ccccc2Cl)n1` (stereo unspecified), the outcome was “inactive”. For `CCCCCCCCCC[N+](C)(C)[O-]`, the outcome was “inactive”. For `O=C1c2c(O)cccc2Cc2cccc(O)c21`, the outcome was “inactive”. For `COc1ccc(C(=O)Nc2nc3ccccc3c(NCc3ccccc3)c2C#N)cc1`, the AC50 was 9.81 µM (active). With `S=c1[nH]c2ccccc2s1` the AC50 was 78.9 µM (active). In the case of `O=C1NC(=O)C(c2ccccc2)(c2ccccc2)N1`, the outcome is reported as “inactive”. With `O=C(Oc1ccccc1)c1cccc(C(=O)Oc2ccccc2)c1` the outcome was “inactive”. In the case of `CC1=C(C)S(=O)(=O)CCS1(=O)=O`, the outcome is reported as “inactive”. For `CCCCc1nc2cccnc2n1Cc1ccc(-c2ccccc2-c2nnn[nH]2)cc1`, the AC50 was 10.6 µM (active). For `CC(=O)O[C@]1(C(C)=O)CC[C@H]2[C@@H]3C=C(Cl)C4=CC(=O)[C@@H]5C[C@@H]5[C@]4(C)[C@H]3CC[C@@]21C`, the AC50 was 2.37 µM (active). For `Oc1ccccc1O`, the outcome was “inactive”. With `O=C1OC(c2ccc(O)cc2)(c2ccc(O)cc2)c2ccccc21` the outcome was “inactive”.
